Data published in PMC5540273 (PLoS ONE, 2017).

What was measured:
Conditions in all cases: concentration: 1 μM, replicates: in singlicate; n = 1
MYO3A = test system: MYO3A
MYO3B = test system: MYO3B
NDR1 = test system: T1, NDR1
T1 construct: gene STK38

NDR2 = test system: NDR2
NEK10 = test system: NEK10
NEK11 = test system: NEK11
NEK1 = test system: NEK1
NEK2 = test system: NEK2
NEK3 = test system: NEK3
NEK4 = test system: NEK4
NEK5 = test system: NEK5
NEK6 = test system: NEK6
NEK7 = test system: NEK7
NEK9 = test system: NEK9
NIK = test system: T2, NIK
T2 construct: gene MAP3K14

NIM1 = test system: T3, NIM1
T3 construct: gene MGC42105

NLK = test system: NLK
OSR1 = test system: T4, OSR1
T4 construct: gene OXSR1

PAK1 = test system: PAK1
PAK2 = test system: PAK2
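Also: KINOMEscan kinase panel screen.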

Structure (SMILES) | %Inh (MYO3A) [%] | %Inh (MYO3B) [%] | %Inh (NDR1) [%] | %Inh (NDR2) [%] | %Inh (NEK10) [%] | %Inh (NEK11) [%] | %Inh (NEK1) [%] | %Inh (NEK2) [%] | %Inh (NEK3) [%] | %Inh (NEK4) [%] | %Inh (NEK5) [%] | %Inh (NEK6) [%] | %Inh (NEK7) [%] | %Inh (NEK9) [%] | %Inh (NIK) [%] | %Inh (NIM1) [%] | %Inh (NLK) [%] | %Inh (OSR1) [%] | %Inh (PAK1) [%] | %Inh (PAK2) [%]
COc1ccc(CSc2nnc(-c3ccc4ncsc4c3)o2)cc1C(F)(F)F | 15 | 6 | 0 | 10 | 8 | 0 | 10 | 0 | 29 | 0 | 0 | 0 | 0 | 0 | 0 | 0 | 0 | 0 | 16 | 16
Cl.Cl.Cl.N#Cc1ccc(CCNc2nccc(-c3cccc(CN4CCNCC4)c3)n2)cc1 [GSK2137462] | 2 | 0 | 4 | 0 | 1 | 0 | 0 | 15 | 0 | 0 | 33 | 0 | 0 | 27 | 0 | 3 | 24 | 9 | 24 | 21
COc1ccc(CSc2nnc(-c3ccc4c(c3)CCO4)o2)cc1 | 0 | 0 | 0 | 0 | 0 | 0 | 10 | 0 | 26 | 0 | 0 | 0 | 0 | 0 | 0 | 0 | 0 | 0 | 18 | 9
CC(=O)c1c(C)c2cnc(Nc3ccc(N4CCNCC4)cn3)nc2n(C2CCCC2)c1=O | 11 | 0 | 0 | 0 | 13 | 0 | 0 | 0 | 36 | 0 | 1 | 0 | 0 | 0 | 3 | 0 | 29 | 0 | 0 | 0
CCCCc1nn2ncccc2c1-c1ccnc(NC2CC2)n1 [GW684374] | 23 | 0 | 8 | 10 | 0 | 0 | 3 | 0 | 0 | 0 | 4 | 0 | 0 | 4 | 0 | 1 | 68 | 0 | 6 | 0
COc1ccc2cc(-c3nc(-c4ccccc4C(C)C)[nH]c3-c3ccncc3)ccc2c1 [SB-660566] | 0 | 0 | 18 | 0 | 45 | 4 | 41 | 0 | 0 | 15 | 0 | 2 | 0 | 4 | 0 | 13 | 29 | 3 | 25 | 28
O=C1NC(=O)C(c2ccc(Cl)cc2)=C1Nc1cccc(Cl)c1 [SB-317651] | 5 | 8 | 12 | 0 | 0 | 0 | 0 | 0 | 16 | 0 | 6 | 0 | 0 | 0 | 5 | 12 | 0 | 0 | 2 | 17
CN1c2ccc(-c3ccc(C(N)=O)cc3)cc2-c2[nH]ncc2S1(=O)=O | 0 | 11 | 26 | 3 | 0 | 0 | 0 | 0 | 35 | 0 | 0 | 0 | 0 | 0 | 12 | 0 | 8 | 0 | 11 | 22
O=c1cc(N2CCOCC2)nc2n(Cc3ccccc3F)ccn12 [GSK2297428] | 13 | 0 | 34 | 0 | 1 | 0 | 0 | 0 | 0 | 0 | 0 | 0 | 0 | 0 | 0 | 2 | 0 | 0 | 21 | 0
COc1nccc(-c2c(-c3ccc(F)cc3)ncn2CCCN2CCOCC2)n1 [SB-282852] | 5 | 0 | 16 | 0 | 0 | 2 | 0 | 0 | 29 | 0 | 0 | 0 | 0 | 0 | 18 | 34 | 0 | 0 | 0 | 0
